The record followed here is the supplement of paper PMC4100887.

Counter-ions that a name gives are not always drawn. ± gives the standard deviation of the averaged measurements.

The test system of the first assay is IMR-90. Kind of assay: relative cell viability (ATPlite) vs untreated control (fraction); higher = less toxic. As to conditions: 1 µM; 72 h. (ATP-based viability assays read luminescence as a measure of living cells.)
For the compound `N#CCCc1ccc2c(c1)-c1[nH]c3ccc([N+](=O)[O-])cc3c1CC(=O)N2` [Alsterpaullone, 2-Cyanoethyl], the relative cell viability stood at 1 ± 0.039.

`O=C1Nc2ccc(Cl)cc2/C1=C/c1cc(Cl)c(O)c(Cl)c1` [PKR Inhibitor, Negative Control] had a relative cell viability of 0.968 ± 0.089.

Consider `O=C1NC(=O)C(c2cn(CCCO)c3ncccc23)=C1c1cnccn1` [GSK-3b Inhibitor XI], for which the relative cell viability turned out to be 1.02 ± 0.054.

`O=c1[nH][nH]c2nnc(-c3c(-c4ccccc4)nn4ccccc34)cc12` [ERK Inhibitor II, Negative control] gave a relative cell viability of 0.966 ± 0.077.

`O=C(Nc1cccc(Nc2nccc(Nc3cccc(C(F)(F)F)c3)n2)c1)C1CC1` [Aurora Kinase Inhibitor III] registered a relative cell viability of 0.892 ± 0.074.

Turning to `Cn1sc(=O)n(Cc2ccccc2)c1=O` [GSK-3b Inhibitor I], the relative cell viability was determined as 0.98 ± 0.13.

In turn, `COc1cc2ncnc(N3CCN(C(=O)Nc4ccc(Oc5ccccc5)cc4)CC3)c2cc1OC` [PDGF Receptor Tyrosine Kinase Inhibitor III] had a relative cell viability of 1.01 ± 0.086.

`CCN(CC)C(=O)c1ccc(Nc2nc(OCC3CCCCC3)c3[nH]cnc3n2)cc1` [Cdk2 Inhibitor IV, NU6140] yielded a relative cell viability of 1.03 ± 0.076.

On to `O=C1Nc2ccc(Br)cc2/C1=C/c1cc2c([nH]1)CCCC2` [VEGF Receptor 2 Kinase Inhibitor II], for which the relative cell viability came out at 0.979 ± 0.059.

Regarding `N#Cc1cc([N+](=O)[O-])c2sc(C(N)=O)[n+]([O-])c2c1` [Polo-like Kinase Inhibitor II, BTO-1], the relative cell viability came out at 1.01 ± 0.12.

`CN(C)CCCn1cc(C2=C(c3c[nH]c4ccccc34)C(=O)NC2=O)c2ccccc21` [Bisindolylmaleimide I]: the relative cell viability was 0.895 ± 0.12.

`N#CC(c1ccnc(NCCc2cccnc2)n1)c1nc2ccccc2s1` (centres undefined) [JNK Inhibitor V]: the relative cell viability was 1.01 ± 0.077.

The compound `CS(=O)(=O)c1ccc(-c2nc(-c3ccc(F)cc3)c(-c3ccncc3)[nH]2)cc1` registered a relative cell viability of 1.03 ± 0.08.

Turning to `c1nc2c(NC3CCCCC3)nc(Nc3ccc(N4CCOCC4)cc3)nc2[nH]1` [Reversine], the relative cell viability is 0.936 ± 0.08.

As for `O=c1c2ccccc2[nH]c(=S)n1CCN1CCC(=C(c2ccc(F)cc2)c2ccc(F)cc2)CC1` [Diacylglycerol Kinase Inhibitor II], the relative cell viability was determined as 0.995 ± 0.097.

As to `Nc1n[nH]c(N)c1N=Nc1ccc(O)cc1` [Cdk9 Inhibitor II], the relative cell viability is 0.93 ± 0.099.

As for `O=Nc1c(-c2c(O)[nH]c3cc(Br)ccc23)[nH]c2ccccc12` [GSK-3 Inhibitor IX], the relative cell viability was determined as 0.935 ± 0.077.

In turn, `c1cc(-c2cnn3cc(-c4ccc(OCCN5CCCCC5)cc4)cnc23)ccn1` [AMPK Inhibitor, Compound C] returned a relative cell viability of 0.86 ± 0.092.

In the case of `Cc1cc(Nc2nc(-c3ccccc3)nc3ccccc23)n[nH]1` [GSK-3 Inhibitor XIII], the relative cell viability is 1 ± 0.059.

In turn, `CN[C@@H]1C[C@H]2O[C@@](C)([C@@H]1OC)n1c3ccccc3c3c4c(c5c6ccccc6n2c5c31)C(=O)N[C@H]4O` showed a relative cell viability of 0.101 ± 0.021.

On to `O=C(Nc1cc(Cl)cc2c1[nH]c1cnccc12)c1cccnc1` [IKK Inhibitor X], for which the relative cell viability came out at 0.946 ± 0.061.

`NCCNc1ncc(C(N)=O)c(Nc2cccc(C(F)(F)F)c2)n1` [Syk Inhibitor II] gave a relative cell viability of 0.974 ± 0.079.

`O=C1NC(=O)C(c2c[nH]c3ccccc23)=C1c1c[nH]c2ccccc12` [Bisindolylmaleimide IV] came in with a relative cell viability of 0.826 ± 0.14.

Compound `COc1cc2ncnc(Nc3cccc(O)c3)c2cc1OC` [WHI-P180, Hydrochloride] had a relative cell viability of 0.912 ± 0.092.

In turn, `COc1cc(Nc2ncc3ccn(-c4cccc(CCC#N)c4)c3n2)cc(OC)c1OC` [Keratinocyte Differentiation Inducer] returned a relative cell viability of 1.02 ± 0.058.

As to `CCN(CC)CCCCN1c2ccccc2Oc2ccc(Cl)cc21` [Akt Inhibitor X], the relative cell viability was 0.889 ± 0.093.

With `COc1nccc(-c2c(-c3ccc(F)cc3)ncn2C2CCC(O)CC2)n1` (centres undefined), the relative cell viability was determined as 0.964 ± 0.038.

For `NCCCn1cc(C2=C(c3c[nH]c4ccccc34)C(=O)NC2=O)c2ccccc21` [Bisindolylmaleimide III, Hydrochloride], the relative cell viability came out at 1.06 ± 0.088.

As to `O=C(c1ccc(Nc2nccc(-c3cc4ccccc4s3)n2)cc1)N1CCC(N2CCCC2)CC1` [IKK Inhibitor VII], the relative cell viability came out at 0.972 ± 0.066.

For the compound `COc1ccc2c(c1)c1c3c(c4c5ccccc5n(C)c4c1n2CC(O)CN(C)C)C(=O)NC3=O` (centres undefined) [Gö 7874, Hydrochloride], the relative cell viability came to 0.87 ± 0.034.

`COc1cc2ncnc(Nc3ccc(O)c(Br)c3)c2cc1OC` [JAK3 Inhibitor II] had a relative cell viability of 1.01 ± 0.09.

On to `O=C1C(Cl)=C(N2C(=O)CCC2=O)C(=O)c2ccccc21` [MEK Inhibitor II], for which the relative cell viability is 1.01 ± 0.11.

For another assay, the system named is K562. The assay is described as above. As to conditions: 1 µM; 72 h.
`N#CCCc1ccc2c(c1)-c1[nH]c3ccc([N+](=O)[O-])cc3c1CC(=O)N2` [Alsterpaullone, 2-Cyanoethyl] returned a relative cell viability of 0.307 ± 0.05.

`O=C1Nc2ccc(Cl)cc2/C1=C/c1cc(Cl)c(O)c(Cl)c1` [PKR Inhibitor, Negative Control] registered a relative cell viability of 0.848 ± 0.072.

The compound `O=C1NC(=O)C(c2cn(CCCO)c3ncccc23)=C1c1cnccn1` [GSK-3b Inhibitor XI] yielded a relative cell viability of 0.915 ± 0.075.

In turn, `O=c1[nH][nH]c2nnc(-c3c(-c4ccccc4)nn4ccccc34)cc12` [ERK Inhibitor II, Negative control] showed a relative cell viability of 0.833 ± 0.086.

With `O=C(Nc1cccc(Nc2nccc(Nc3cccc(C(F)(F)F)c3)n2)c1)C1CC1` [Aurora Kinase Inhibitor III], the relative cell viability came to 0.892 ± 0.044.

The compound `Cn1sc(=O)n(Cc2ccccc2)c1=O` [GSK-3b Inhibitor I] registered a relative cell viability of 0.793 ± 0.027.

`COc1cc2ncnc(N3CCN(C(=O)Nc4ccc(Oc5ccccc5)cc4)CC3)c2cc1OC` [PDGF Receptor Tyrosine Kinase Inhibitor III]: the relative cell viability stood at 0.736 ± 0.03.

The compound `CCN(CC)C(=O)c1ccc(Nc2nc(OCC3CCCCC3)c3[nH]cnc3n2)cc1` [Cdk2 Inhibitor IV, NU6140] registered a relative cell viability of 0.775 ± 0.041.

Take `O=C1Nc2ccc(Br)cc2/C1=C/c1cc2c([nH]1)CCCC2` [VEGF Receptor 2 Kinase Inhibitor II]: the relative cell viability came to 0.864 ± 0.081.

Take `N#Cc1cc([N+](=O)[O-])c2sc(C(N)=O)[n+]([O-])c2c1` [Polo-like Kinase Inhibitor II, BTO-1]: the relative cell viability stood at 0.88 ± 0.081.

In the case of `CN(C)CCCn1cc(C2=C(c3c[nH]c4ccccc34)C(=O)NC2=O)c2ccccc21` [Bisindolylmaleimide I], the relative cell viability stood at 0.169 ± 0.052.

Compound `N#CC(c1ccnc(NCCc2cccnc2)n1)c1nc2ccccc2s1` (centres undefined) [JNK Inhibitor V] came in with a relative cell viability of 0.851 ± 0.092.

Consider `CS(=O)(=O)c1ccc(-c2nc(-c3ccc(F)cc3)c(-c3ccncc3)[nH]2)cc1`, for which the relative cell viability is 0.831 ± 0.064.

Turning to `c1nc2c(NC3CCCCC3)nc(Nc3ccc(N4CCOCC4)cc3)nc2[nH]1` [Reversine], the relative cell viability is 0.578 ± 0.048.

Compound `O=c1c2ccccc2[nH]c(=S)n1CCN1CCC(=C(c2ccc(F)cc2)c2ccc(F)cc2)CC1` [Diacylglycerol Kinase Inhibitor II] gave a relative cell viability of 0.867 ± 0.094.

In turn, `Nc1n[nH]c(N)c1N=Nc1ccc(O)cc1` [Cdk9 Inhibitor II] returned a relative cell viability of 0.839 ± 0.073.

`O=Nc1c(-c2c(O)[nH]c3cc(Br)ccc23)[nH]c2ccccc12` [GSK-3 Inhibitor IX] showed a relative cell viability of 0.779 ± 0.036.

Turning to `c1cc(-c2cnn3cc(-c4ccc(OCCN5CCCCC5)cc4)cnc23)ccn1` [AMPK Inhibitor, Compound C], the relative cell viability is 0.883 ± 0.072.

In turn, `Cc1cc(Nc2nc(-c3ccccc3)nc3ccccc23)n[nH]1` [GSK-3 Inhibitor XIII] displayed a relative cell viability of 0.937 ± 0.041.

As to `CN[C@@H]1C[C@H]2O[C@@](C)([C@@H]1OC)n1c3ccccc3c3c4c(c5c6ccccc6n2c5c31)C(=O)N[C@H]4O`, the relative cell viability is 0.18 ± 0.048.

In turn, `O=C(Nc1cc(Cl)cc2c1[nH]c1cnccc12)c1cccnc1` [IKK Inhibitor X] registered a relative cell viability of 0.896 ± 0.069.

With `NCCNc1ncc(C(N)=O)c(Nc2cccc(C(F)(F)F)c2)n1` [Syk Inhibitor II], the relative cell viability amounted to 0.949 ± 0.058.

Consider `O=C1NC(=O)C(c2c[nH]c3ccccc23)=C1c1c[nH]c2ccccc12` [Bisindolylmaleimide IV], for which the relative cell viability is 0.936 ± 0.053.

`COc1cc2ncnc(Nc3cccc(O)c3)c2cc1OC` [WHI-P180, Hydrochloride] showed a relative cell viability of 0.747 ± 0.073.

`COc1cc(Nc2ncc3ccn(-c4cccc(CCC#N)c4)c3n2)cc(OC)c1OC` [Keratinocyte Differentiation Inducer] displayed a relative cell viability of 0.173 ± 0.21.

For `CCN(CC)CCCCN1c2ccccc2Oc2ccc(Cl)cc21` [Akt Inhibitor X], the relative cell viability came to 0.848 ± 0.089.

With `COc1nccc(-c2c(-c3ccc(F)cc3)ncn2C2CCC(O)CC2)n1` (centres undefined), the relative cell viability is 0.86 ± 0.11.

As for `NCCCn1cc(C2=C(c3c[nH]c4ccccc34)C(=O)NC2=O)c2ccccc21` [Bisindolylmaleimide III, Hydrochloride], the relative cell viability is 0.88 ± 0.058.

With `O=C(c1ccc(Nc2nccc(-c3cc4ccccc4s3)n2)cc1)N1CCC(N2CCCC2)CC1` [IKK Inhibitor VII], the relative cell viability turned out to be 0.773 ± 0.022.

In turn, `COc1ccc2c(c1)c1c3c(c4c5ccccc5n(C)c4c1n2CC(O)CN(C)C)C(=O)NC3=O` (centres undefined) [Gö 7874, Hydrochloride] yielded a relative cell viability of 0.901 ± 0.025.

As for `COc1cc2ncnc(Nc3ccc(O)c(Br)c3)c2cc1OC` [JAK3 Inhibitor II], the relative cell viability was determined as 0.815 ± 0.037.

As to `O=C1C(Cl)=C(N2C(=O)CCC2=O)C(=O)c2ccccc21` [MEK Inhibitor II], the relative cell viability amounted to 0.802 ± 0.089.
